The campaign covered roughly 38,000 compounds. About 1,200 (3.2%) showed an effect of 50% or more. The median lay at about -58%. This excerpt belongs to a sample that is enriched for strong results.
test system: Plasmodium falciparum; assay: Calibr Malaria Delayed Death Assay SOP; format: functional, organism-based; set-up: scale not given: in the data most compounds retested in dose-response had high values; conditions: concentration 4.99e-06 (unit not given; other assays of the set use mol/L)

Structure (SMILES)	Percent Effect
CC(C)N(CCCNC(=O)C1CCOCC1)S(C)(=O)=O	-53.5%
Cc1nc(CC2CCCN(Cc3nc(N)c4ccccc4n3)C2)no1 (stereo not drawn)	18.93%
CC(C)N1CCC2(CC1)CC(=O)N(Cc1cc(F)cc(F)c1)C2	31.53%
Cn1cnnc1C1CCCN1C(=O)Nc1cccc(OC(F)F)c1 (stereo not drawn)	-73.45%
CC(C)c1ccc(CN2C(=O)C3(CCNCC3)Nc3ccccc32)cc1	81.43%
Cc1cn2c(n1)C(CNCC1=Cc3cc(Cl)ccc3OC1)CCC2 (stereo not drawn)	87.8%
c1ccc(Cn2cc(CNc3ncnc4c3CCNCC4)cn2)cc1	-75.72%
CCc1nnc2n1CCN(C(=O)C1CCC(n3cccc3)CC1)C2 (stereo not drawn)	-12.54%
COC[C@@H]1CC[C@H]2[C@H](CCN2S(=O)(=O)c2cccc(F)c2)O1	-8.99%
COC1COC2(CCN(Cc3cccc(C#N)c3)CC2)C1.O=C(O)C(F)(F)F (stereo not drawn)	-4.356%
Fc1cnc(N2CCCC3(CCN(c4ncccn4)C3)C2)nc1 (stereo not drawn)	-118%
O=C(O)C(F)(F)F.O=C(c1cccc(F)c1)N1CCC2(CC1)CN(c1ccccn1)CCO2	-103.6%
O=C(NCCCN1CCOCC1)c1ccc(-n2ccc3ccccc32)s1	33.29%
CCc1c(C)nc2ccccc2c1N1CCC(C(=O)NC)CC1	51%
O=C(CC1NC(N2CCc3ccccc32)=NC1=O)Nc1ccc(Cl)cc1 (stereo not drawn)	-176.9%
CCNc1ncc2c(n1)CN(c1ccc(Cl)cc1)C2=O	-180.2%
COCC(=O)N1CCC2(CC1)CN(c1ccccn1)CCO2.O=C(O)C(F)(F)F	-99.25%
COCCN(C)C[C@@H]1CN(C(=O)C(C)(C)c2ccccc2)C[C@@H]1CO	29.59%
c1ccc(CN2CCC3(COCc4cnc(NCC5CC5)nc43)C2)cc1 (stereo not drawn)	50.22%
Cc1noc(C)c1CN1CC[C@H]2OCC[C@@]2(C(=O)NCC2CC2)C1.O=C(O)C(F)(F)F	-150.6%
CN1CCN(c2ccc(Br)cc2NC(=O)c2ccco2)CC1	52.34%
CCC(NCc1ccccn1)c1ccccc1OCC(=O)NC (stereo not drawn)	-34.3%
O=C(NCC(O)c1ccc(Cl)c(F)c1)NC1CC=CC1 (stereo not drawn)	-17.82%
CC(NC(=O)N1CCC1)c1ccc(S(N)(=O)=O)cc1 (stereo not drawn)	-105.8%
Cc1nnsc1C(=O)NCc1cccnc1N1CCc2ccccc2C1	-86.78%
CNS(=O)(=O)c1cccc(C(C)NCc2ccc(F)cc2F)c1 (stereo not drawn)	-6.511%
CNC(=O)N(C)CC1(c2ccc(Br)cc2)CC1	-138.2%
COc1ccc(S(=O)(=O)NCC(c2cccn2C)N(C)C)c(C)c1 (stereo not drawn)	47.32%

Source: ChEMBL document CHEMBL3988442, “University of Dundee, Small-Polar-MMV Screening Library” (2021)
